Read-outs that look alike come from different tables or passages of the source.
Key:
EPHA2 = settings: concentration: 1 μM, replicates: in singlicate; n = 1
EPHA3 = settings: concentration: 1 μM, replicates: in singlicate; n = 1
EPHA4 = settings: concentration: 1 μM, replicates: in singlicate; n = 1
EPHA5 = settings: concentration: 1 μM, replicates: in singlicate; n = 1
EPHA6 = settings: n = 1
EPHA7 = settings: concentration: 1 μM, replicates: in singlicate; n = 1
EPHA8 = settings: concentration: 1 μM, replicates: in singlicate; n = 1
EPHB1 = settings: concentration: 1 μM, replicates: in singlicate; n = 1
EPHB2 = settings: concentration: 1 μM, replicates: in singlicate; n = 1
EPHB3 = settings: concentration: 1 μM, replicates: in singlicate; n = 1
[1] = concentration: 1 μM, replicates: in singlicate
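Also: KINOMEscan kinase panel screen.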

Row | SMILES | %Inh (EPHA2) [%] | %Inh (EPHA3) [%] | %Inh (EPHA4) [%] | %Inh (EPHA5) [%] | %Inh (EPHA6; [1]) [%] | %Inh (EPHA7) [%] | %Inh (EPHA8) [%] | %Inh (EPHB1) [%] | %Inh (EPHB2) [%] | %Inh (EPHB3) [%] | %Inh (EPHA6; 1 µM) [%]
1 | COC(=O)C(Cc1ccccc1)NC(=O)NC1CCN(c2ccnc(Nc3ccc(F)cc3)n2)C1 (centres unmarked) [GSK1379714] | 38 | 4 | 1 | 0 | 0 | 2 | 5 | 0 | 11 | 0 | –
2 | CCn1c(-c2ccccc2)nc2cnccc21 [SB-733416] | 10 | 0 | 24 | 10 | 29 | 7 | 5 | 7 | 15 | 26 | –
3 | COC(=O)c1cccc(NC(=O)NC2CCN(c3ccnc(Nc4ccc(F)cc4)n3)C2)c1 (centres unmarked) [GSK1379725] | 16 | 0 | 5 | 0 | 0 | 0 | 0 | 8 | 14 | 0 | –
4 | COc1ccc(CSc2nnc(-c3ccc4ncsc4c3)o2)cc1C(F)(F)F | 3 | 3 | 1 | 0 | 20 | 0 | 0 | 0 | 0 | 14 | –
5 | COc1cccc(C2=C(Nc3cc(Cl)c(O)c(Cl)c3)C(=O)NC2=O)c1 [SB-390767] | 19 | 0 | 28 | 0 | 30 | 9 | 17 | 11 | 0 | 26 | –
6 | O=C1NC(=O)C(c2ccc(Cl)cc2)=C1Nc1cccc(Cl)c1 [SB-317651] | 8 | 0 | 0 | 1 | 0 | 0 | 0 | 0 | 20 | 0 | –
7 | Cc1ccc(NC(=O)Nc2ccc(Cl)c(C(F)(F)F)c2)cc1-c1ccc(C(=O)Nc2ccncc2)cc1 [GSK1398470] | 17 | 19 | 7 | 7 | 20 | 15 | 26 | 23 | 17 | 19 | –
8 | COc1ccc(-c2coc3ccc(-c4nnc(C)o4)cc23)cc1 | 8 | 17 | 33 | 0 | 26 | 0 | 0 | 0 | 12 | 31 | –
9 | O=C(Nc1n[nH]c2nc(-c3cccs3)c(Br)cc12)C1CCCC1 [SB-743341] | 0 | 0 | 6 | 13 | 27 | 8 | 1 | 0 | 4 | 35 | –
10 | O=c1cc(N2CCOCC2)nc2n(Cc3cccc(Cl)c3Cl)c3ccccc3n12 [GSK2299009] | 8 | 5 | 14 | 1 | 6 | 19 | 25 | 26 | 61 | 20 | –
11 | Cc1ccccc1-c1cc(-c2c[nH]nc2-c2ccccn2)ccn1 [GW680061] | 10 | 0 | 11 | 0 | 11 | 14 | 22 | 0 | 15 | 9 | –
12 | CN1c2ccc(-c3ccc(C(N)=O)cc3)cc2-c2[nH]ncc2S1(=O)=O | 0 | 0 | 0 | 4 | 5 | 0 | 0 | 0 | 0 | 5 | –
13 | CS(=O)(=O)CCNCc1nc(-c2ccc3ncnc(Nc4ccc5c(cnn5Cc5ccccc5)c4)c3c2)cs1.Cl.Cl [GW569716] | 0 | 0 | 6 | 8 | 7 | 4 | 11 | 0 | 0 | 13 | –
14 | CCc1ccc(-c2ccc3c(c2)-c2n[nH]cc2S(=O)(=O)N3C)cc1 | 2 | 0 | 0 | 5 | 0 | 0 | 0 | 0 | 10 | 0 | –
15 | Cc1c(Cn2c3ccccc3n3c(=O)cc(N4CCOCC4)nc23)cccc1C(F)(F)F [GSK2306394] | 0 | 0 | 0 | 0 | 0 | 7 | 13 | 22 | 0 | 0 | –
16 | COc1cc2ncnc(Nc3cccc(Br)c3)c2cc1OC.Cl [GI230329] | 13 | 33 | 0 | 0 | 41 | 7 | 12 | 20 | 9 | 1 | –
17 | CC(=O)c1c(C)c2cnc(Nc3ccc(N4CCNCC4)cn3)nc2n(C2CCCC2)c1=O | 16 | 0 | 0 | 0 | 0 | 0 | 0 | 0 | 0 | 3 | –
18 | COc1cccc(NC(=O)Nc2ccc(C)c(-c3ccc(C(=O)Nc4ccncc4)cc3)c2)c1 [GSK1398474] | 1 | 5 | 15 | 2 | 13 | 13 | 25 | 10 | 4 | 18 | –

Row | SMILES | %Inh (EPHA2) [%] | %Inh (EPHA3) [%] | %Inh (EPHA4) [%] | %Inh (EPHA5) [%] | %Inh (EPHA6; [1]) [%] | %Inh (EPHA7) [%] | %Inh (EPHA8) [%] | %Inh (EPHB1) [%] | %Inh (EPHB2) [%] | %Inh (EPHB3) [%] | %Inh (EPHA6; 1 µM) [%]
19 | Nc1nccc(-c2c(-c3ccc(F)cc3)ncn2C2CCN(Cc3ccccc3)CC2)n1 [SB-219980] | 0 | 0 | 4 | 21 | 24 | 0 | 1 | 9 | 0 | 20 | –
20 | O=C1NC(=O)C(c2ccc(Cl)cc2)=C1Nc1ccc(O)cc1 [SB-340867] | 0 | 0 | 3 | 0 | 12 | 0 | 6 | 0 | 0 | 0 | –
21 | CC[C@@H]1CO[C@H](C(=O)Nc2ccccc2)CN1c1cc(-c2ccc3c(N)n[nH]c3c2)nc(NC)n1 [GSK2376236] | 21 | 13 | 6 | 0 | 9 | 2 | 9 | 8 | 14 | 16 | –
22 | Cc1ccc(NC(=O)c2ccc(Cl)cc2)cc1-c1ccc(C(=O)Nc2ccncc2)cc1 [GSK1398467] | 9 | 81 | 11 | 0 | 0 | 4 | 18 | 19 | 7 | 8 | –
23 | COc1ccc(Nc2nccc(-c3ccc(NC(=O)c4cc5cc(F)ccc5[nH]4)cc3)n2)cc1 [GSK1229496] | 1 | 1 | 0 | 0 | 0 | 0 | 10 | 3 | 0 | 0 | –
24 | CC(=O)c1cccc(NC(=O)NC2CCN(c3ccnc(Nc4ccc(F)cc4)n3)C2)c1 (centres unmarked) [GSK1379710] | 0 | 19 | 6 | 0 | 7 | 6 | 14 | 8 | 11 | 7 | –
25 | Cc1cccc2c(-c3ccncn3)c(-c3ccc(F)cc3)nn12 [GW515532] | 0 | 0 | 2 | 0 | 21 | 0 | 13 | 1 | 0 | 2 | –
26 | Nc1cccc(-c2ccc3c(N)n[nH]c3c2)n1 [GSK2192730] | 0 | 4 | 5 | 0 | 0 | 8 | 8 | 9 | 0 | 1 | –
27 | Nc1ncnc2occ(-c3ccc4c(c3)CCN4C(=O)Cc3cc(F)ccc3F)c12 [GSK2645446] | 0 | 12 | 0 | 0 | 0 | 0 | 0 | 0 | 6 | 0 | –
28 | CS(=O)(=O)Cc1ccc(Nc2nccc(-c3c(-c4cccc(NC(=O)C5CCCCC5)c4)nn4ncccc34)n2)cc1 [GSK350559] | 51 | 16 | 14 | 0 | – | 15 | 15 | 2 | 3 | 5 | 2
29 | FC(F)(F)c1ccccc1-c1cc(-c2c[nH]nc2-c2ccccn2)ccn1 [GW679396] | 0 | 0 | 2 | 0 | 0 | 6 | 17 | 24 | 7 | 2 | –
30 | Cc1cnc(N)c(/C=C/c2cncc(C(=O)NCCc3ccc(Cl)cc3Cl)c2)c1.Cl [GSK190937] | 8 | 16 | 6 | 0 | 0 | 6 | 10 | 5 | 0 | 6 | –
31 | Fc1ccc(-c2nn3cccc(F)c3c2-c2ccncc2)cc1 [GW475620] | 12 | 2 | 15 | 13 | 38 | 0 | 4 | 8 | 0 | 31 | –
32 | CS(=O)(=O)CCNCc1nc(-c2ccc3ncnc(Nc4ccc(OCc5ccccc5)c(Cl)c4)c3c2)cs1.Cl [GW582764] | 10 | 0 | 0 | 0 | 7 | 0 | 8 | 0 | 0 | 11 | –
33 | c1ccc(-c2ccnc3[nH]ccc23)cc1 [SB-693578] | 0 | 0 | 12 | 0 | 0 | 18 | 26 | 13 | 0 | 4 | –
34 | Cl.Cl.Cl.N#Cc1ccc(CCNc2nccc(-c3cccc(CN4CCNCC4)c3)n2)cc1 [GSK2137462] | 8 | 14 | 13 | 0 | 3 | 9 | 14 | 18 | 0 | 15 | –
35 | O=C(Nc1n[nH]c2nc(-c3ccco3)c(Br)cc12)C1CCN(Cc2ccccc2)C1.O=C(O)[C@H](O)[C@@H](O)C(=O)O (centres unmarked) [SB-742034] | 0 | 16 | 1 | 6 | 0 | 7 | 0 | 7 | 17 | 11 | –
